Reference: PubChem BioAssay (EPA / NIEHS)
Some structures have more than one record in an assay (separate samples or runs), and their calls can disagree. The source made the active and inactive calls. Rule for the calls: active = hit-call score of the fitted dose curve at least 0.9, where 1 is the maximum; inactive = score below 0.9.

Read-out: Collagen III, COL3A1 (gene 1281)
Experiment: BSK_hDFCGF_CollagenIII: BioMAP Diversity Plus: hDFCGF Assay for Collagen III Biomarker Activity (AID 2283056)
Conditions: primary human foreskin fibroblasts; actives raise or lower the signal
Procedure: BSK_hDFCGF is a cell-based, multiplexed-readout assay that uses foreskin fibroblast, a human skin primary cell, with measurements taken at 24 hours after chemical dosing in a 96-well plate.BSK_hDFCGF_CollagenIII is an assay component measured in the BSK_hDFCGF assay. It measures Collagen antibody related to regulation of gene expression using ELISA technology.Data from the assay component BSK_hDFCGF_CollagenIII was analyzed into 1 assay endpoint. This assay endpoint, BSK_hDFCGF_CollagenIII, was analyzed with bidirectional fitting relative to DMSO as the negative control and baseline of activity. Using a type of binding reporter, gain or loss-of-signal activity can be used to understand changes in the signaling as they relate to the gene COL3A1. Furthermore, this assay endpoint can be referred to as a primary readout, because this assay has produced multiple assay endpoints where this one serves a signaling function. To generalize the intended target to other relatable targets, this assay endpoint is annotated to the cell adhesion molecules intended target family, where the subfamily is collagen.
The levels of cell surface (or secreted, indicated by the prefix "s") biomarker endpoints were measured by ELISA. Overt cytotoxicity to cells in confluent adherent cultures (all systems other than the BT system) was assessed by measuring total protein levels using sulforhodamine B (SRB) staining in parallel cultures at the time of biomarker measurements, indicated as SRB endpoints. For proliferation assays for adherent cell types, individual cell types are cultured at sub-confluence and relative cell numbers quantified by SRB staining at time points optimized for each system (48 h: 3C and CASM3C systems; 72 h: BT and HDF3CGF systems; 96 h: SAg system). SRB was performed by staining cells with 0.1% SRB after fixation with 10% TCA and reading wells at 560 nm.Viability and proliferation of PBMC (T cells) was quantified by Alamar Blue reduction for the SAg and BT systems. For PBMC viability (referred to as PBMC Cytotoxicity within the assay endpoint names), cells were plated (75,000/well in a 96-well plate) and then chemical samples added for 1 h before addition of activators, SEB and TSST-1 (20 ng/mL final concentration each). Cells were incubated for 90 h. Then, Alamar Blue (20 uL/well) (Invitrogen, Cat DAL1100) was added for 6 h, and the plates were read with a fluorescence microplate reader at 546/580 nm (excitation/emission). For PBMC proliferation, cells were plated and activated as above but incubated for only 16 h prior to addition of Alamar Blue. Plates were read after 6 h.

Row | Compound | outcome | AC50
1 | CCCCCCCCCC=O | inactive | –
2 | Cc1cc(C2(c3cc(C)c(O)cc3C)OS(=O)(=O)c3ccccc32)c(C)cc1O | inactive | –
3 | O=C1OC2(c3cc(Br)c(O)c(Br)c3Oc3c2cc(Br)c(O)c3Br)c2c(Cl)c(Cl)c(Cl)c(Cl)c21 | – | 4.38 µM (active)
4 | CC(C)c1ccc(C(C)C)cc1 | inactive | –
5 | NCCNCCN | inactive | –
6 | C#C[C@]1(O)CC[C@H]2[C@@H]3CCC4=Cc5oncc5C[C@]4(C)[C@H]3CC[C@@]21C | inactive | –
7 | O=P(c1ccccc1)(c1ccccc1)c1ccccc1 | inactive | –
8 | c1ccc2sc(SN(C3CCCCC3)C3CCCCC3)nc2c1 | inactive | –
9 | CCCCC(CC)COCCC#N (stereo not given) | – | 24.1 µM (active)
10 | CNC[C@H](O)c1cccc(O)c1 | inactive | –
11 | CC[Si](OC(C)=O)(OC(C)=O)OC(C)=O | inactive | 5.47 µM (active)
12 | CC(=O)O[C@]1(C(C)=O)CC[C@H]2[C@@H]3C[C@H](C)C4=CC(=O)CC[C@]4(C)[C@H]3CC[C@@]21C | inactive | –
13 | CC(=O)Nc1ccccc1O | inactive | –
14 | Cc1ccc2n[nH]nc2c1 | inactive | –
15 | CC(=O)[C@H]1CC[C@H]2[C@@H]3CC=C4C[C@@H](O)CC[C@]4(C)[C@H]3CC[C@]12C | inactive | 5.69 µM (active)
16 | CCC(=O)OCc1ccccc1 | inactive | –
17 | CC1COc2ccccc2N1C(=O)C(Cl)Cl (stereo not given) | – | 0.0289 µM (active)
18 | O=C=NC1CCC(CC2CCC(N=C=O)CC2)CC1 (stereo not given) | inactive | –
19 | CCn1c2ccccc2c2cc(N)ccc21 | inactive | –

Row | Compound | outcome | AC50
20 | C=C(C)C(=O)O[C@H]1C[C@@H]2CC[C@@]1(C)C2(C)C | – | 20 µM (active)
21 | CCCCC(CC)COC(=O)/C=C\C(=O)OCC(CC)CCCC (stereo not given) | inactive | –
22 | CC(C)(COC(=O)c1ccccc1)COC(=O)c1ccccc1 | – | 16.7 µM (active)
23 | CCc1c(C)cc(N)c(CC)c1N | inactive | –
24 | O=C1CCCCCCCCCCCCCCO1 | – | 11.4 µM (active)
25 | N#Cc1ccc(CC(=NNC(=O)Nc2ccc(OC(F)(F)F)cc2)c2cccc(C(F)(F)F)c2)cc1 | inactive | –
26 | CC(C)Oc1ccccc1O | inactive | –
27 | CCCCCCCCCCCCCCCCCC(=O)OCC(CC)CCCC (stereo not given) | inactive | –
28 | OC1OC[C@@H](O)[C@H](O)[C@H]1O (stereo not given in full) | inactive | –
29 | OC[C@H]1O[C@H](O[C@]2(CCl)O[C@H](CCl)[C@@H](O)[C@@H]2O)[C@H](O)[C@@H](O)[C@H]1Cl | inactive | –
30 | COC(=O)c1ccc(C)cc1 | inactive | –
31 | O=C(O)c1cn(-c2ccc(F)cc2)c2cc(N3CCNCC3)c(F)cc2c1=O | inactive | –
32 | CC1CCC(C(C)CS)CC1S (stereo not given) | – | 4.29 µM (active)
33 | Cc1ccc(Nc2ccc(O)c3c2C(=O)c2ccccc2C3=O)cc1 | inactive | –
34 | C=C[Si](OCC)(OCC)OCC | inactive | –
35 | CC(=O)OCCC(C)CC(C)(C)C (stereo not given) | inactive | –
36 | COc1cc(C=O)ccc1OC(=O)C(C)C | inactive | –
37 | O=[N+]([O-])c1cc(C(F)(F)F)ccc1Cl | inactive | –
38 | Cc1ccc(O)c(C(C)(C)C)c1 | – | 30.4 µM (active)
